Results from ChEMBL document CHEMBL3988442, “University of Dundee, Small-Polar-MMV Screening Library” (2021).
The campaign covered roughly 69,000 compounds. About 950 (1.4%) showed an effect of 50% or more. This excerpt belongs to a sample that is enriched for strong results.

These compounds were tested on Mycobacterium tuberculosis (assay: Cornell M. t heat shock assay; note: in the data most compounds retested in dose-response had high values).
Format: functional, organism-based
Design: dose or concentration left out as unconfirmed

Structure (SMILES)	Percent Effect
CN(Cc1nc(COc2ccccc2)no1)CC1Cc2ccccc2O1 (stereo unspecified)	29.18%
CCc1nc(C2CCCN2CCc2ccccn2)no1 (stereo unspecified)	107.9%
O=C(Cc1ccccn1)N1CCN2C[C@H](Oc3cncnc3)C[C@H]2C1.O=C(O)C(F)(F)F.O=C(O)C(F)(F)F	3.514%
O=C1c2cnc(N3CCC(O)CC3)nc2CN1Cc1cccc(F)c1	-32.08%
C[C@H]1CN(Cc2cccc(F)c2)C[C@@]12CCN(CC(=O)N(C)C)C2=O.O=C(O)C(F)(F)F	-2.321%
CC/N=c1\nc(NCC)nc2n1C(O)(Nc1cccc(Cl)c1Cl)CS2 (stereo unspecified)	0.756%
CN(C)C[C@@H]1CN(C2CCN(c3ccc(Cl)cc3)CC2)C[C@@H]1CO	39.93%
CCCC(=O)N(CCCN1CCOCC1)c1nc2c(C)c(C)ccc2s1.Cl	46.86%
Cc1noc(COCC(=O)Nc2ccc(Br)c(C)n2)n1	3.251%
CN(C)C(=O)C1OC2(CCNCC2)c2ccccc21.O=C(O)C(F)(F)F (stereo unspecified)	-39.36%
Cl.O=C(c1cccnc1N1CCN(CCO)CC1)N1CCCC1	2.64%
CC(C)Cc1cc(CN2C[C@H]3CC[C@@H]2CN(Cc2cscn2)C3)n[nH]1	107.7%
CC(C)NC(=O)CC1COC2(CCN(Cc3cccnc3)CC2)C1.O=C(O)C(F)(F)F.O=C(O)C(F)(F)F (stereo unspecified)	-3.493%
Cn1cc(-c2nc(CN3CCN(CCO)CC3)cs2)cn1	7.212%
O=C(CCc1ccco1)Nc1cccc(S(=O)(=O)C(F)F)c1	70%
C1CCC(CN2Cc3nnn(CC4CC4)c3C(COCC3CC3)C2)C1.O=C(O)C(F)(F)F (stereo unspecified)	40.48%
CC(C(=O)N1CCCC1)n1nc(-c2cccs2)cc(N)c1=O (stereo unspecified)	-4.273%
COCC(=O)N1CCOCC2(CCN(Cc3cccs3)C2)C1.O=C(O)C(F)(F)F (stereo unspecified)	-21.04%
CCc1n[nH]c(C(=O)NCCn2nccc2C)c1C	66.56%
CC(=O)N1N=C(c2ccccc2)OC1C(=O)NCCC1=CCCCC1 (stereo unspecified)	-12.6%
Cc1cc(NC2CCN(c3ccc(F)cc3)CC2)n2nc(C)cc2n1	11.63%
Cc1cc(NC(C)c2csc(C)n2)n2nc(C)c(C)c2n1 (stereo unspecified)	26.88%
O=C(NCC1CC1)Nc1cnc2cc(Cl)ccc2c1O	-11.98%

Structure (SMILES)	Percent Effect
O=C(Nc1c(N2CCCC2)cccc1N1CCCC1)c1cnccn1	26.63%
Cl.N[C@@H](Cc1ccccc1)c1nnc(S(=O)(=O)Cc2cccc(Cl)c2)o1	-4.264%
O=C(O)C(F)(F)F.O=C(O)C(F)(F)F.O=C(O)C(F)(F)F.c1cncc(COCc2cncc3c2CCN(Cc2ccoc2)C3)c1	2.729%
Cc1ccc2cc(CN(C)Cc3ccccn3)c(=O)[nH]c2c1	-6.108%
Cc1ncsc1-c1nnc(C2CCCN2C(=O)CCn2cccn2)o1 (stereo unspecified)	13.77%
CCc1nc(CN2CCCN(C(=O)c3cnc[nH]3)CC2)cs1	30.64%
COc1ccccc1C(=O)NC(c1ccccn1)[C@H]1CC[C@H](CN)CC1 (stereo partly specified)	95.79%
COc1ccc(CN2CCC(c3cc(O)nc(C)n3)C2)c(OC)c1.O=C(O)CC(O)(CC(=O)O)C(=O)O (stereo unspecified)	-19.34%
CCOc1ccc(Br)cc1-c1cc(N)[nH]n1.Cl	3.82%
Cc1cc(C)n(C2CCN(Cc3nc4ccccc4n3C)CC2)n1	-15.39%
Cc1cccc(CN2CCC3(CC2)NC(=O)CC3c2ccccc2)n1.O=C(O)C(F)(F)F (stereo unspecified)	-4.61%
O[C@@H]1CN(Cc2cc(Cl)cc3cccnc23)C[C@@H]1O	-38.19%
CCOC(=O)CSc1nnc([C@@H](N)C(C)CC)o1.Cl (stereo partly specified)	-17.57%
Cc1ccc2c(c1)CCC2NCc1c(C)nn(C)c1N1CCOCC1.Cl (stereo unspecified)	-16.61%
CC(C)C(=O)N1CCC(n2nc(-c3ccco3)ccc2=O)CC1	1.271%
O=C(N1CCCC1)N1CCC[C@]2(C[C@@H](Oc3ncccc3F)CO2)C1.O=C(O)C(F)(F)F	-4.547%
O=C(NC[C@]12COC[C@H]1CN(Cc1cccnc1)C2)C1CCC1.O=C(O)C(F)(F)F.O=C(O)C(F)(F)F	24.22%
Cc1cc2n(n1)CC(CNC1CCN(Cc3ccccc3C)CC1)CN2 (stereo unspecified)	13.82%
Cc1cccnc1CN(C)C(C(=O)O)c1ccc(C(C)(C)C#N)cc1 (stereo unspecified)	35.15%
CCc1cnc(N)nc1NC(C)c1ccc(C)c(C)c1 (stereo unspecified)	51.29%
CN(CCc1ccccn1)C(=O)c1cnn(-c2ccccc2F)c1N	25.3%
O=C(Nc1nc2c(s1)CCC2)NC1CCCC1	7.852%
CCOC1COC2(CCN(Cc3cccnc3OC)CC2)C1.O=C(O)C(F)(F)F.O=C(O)C(F)(F)F (stereo unspecified)	16.61%

Structure (SMILES)	Percent Effect
CCOCc1cnc2n1CCN(C(=O)C1=CCCC1)C2C (stereo unspecified)	-7.076%
CN1Cc2cc(F)ccc2N(CC(C)(C)O)CCC1=O	56.09%
Cc1ccc(CN[C@@H]2COC[C@H]2c2ccc(F)cc2)cc1C.O=C(O)CC(O)(CC(=O)O)C(=O)O	-6.111%
CCc1[nH]c2c(CNc3nc(C)cc(NC)n3)cc(C)cc2c1C	100.6%
Cc1ccsc1CN(Cc1cccnc1)C1CC(C)(C)NC(C)(C)C1.O=C(O)CC(O)(CC(=O)O)C(=O)O	-32.2%
Cc1ccc(CN2CC[C@H]3NC(=O)CC[C@@H]32)o1.O=C(O)C(F)(F)F	-7.125%
O=C(O)C(F)(F)F.O=C(c1cccs1)N1C[C@@H]2OCCN(CC3CCCO3)[C@@H]2C1 (stereo partly specified)	-25.16%
CCN(C(=O)c1nc2c(s1)CCCN2Cc1ccccc1)C(C)C	52.41%
CCc1c(C)nc(SCc2ccccn2)[nH]c1=O	33.29%
Cc1cccc(C2CCCN2Cc2nc(N)nc(N(C)C)n2)c1C (stereo unspecified)	47.4%
CC(C)OCCCN(Cc1ccncc1)Cc1cc(F)ccc1F.Cl	-8.981%
CC(C)NC(=O)CC1COC2(CCN(Cc3ccsc3)CC2)C1.O=C(O)C(F)(F)F (stereo unspecified)	-6.674%
Cc1noc(C(C)Nc2ccc(N3CCOCC3)cc2C)n1 (stereo unspecified)	41.84%
O=C(O)C(F)(F)F.O=C(O)C(F)(F)F.c1cc(CN2CCO[C@H]3[C@H](OCC4CCCC4)CC[C@@H]32)ccn1	3.983%
O=c1[nH]c(-c2ccccc2)nc2c1CCN(S(=O)(=O)N1CCCC1)C2	5.135%
CCc1[nH]c2c(CNc3cnccn3)cc(F)cc2c1C	27.04%
CSCCC1c2nc[nH]c2CCN1Cc1ccccc1C(F)(F)F (stereo unspecified)	-11.51%
CCc1cnc(CN(C)C2CCN(CCc3ccccn3)C2)o1 (stereo unspecified)	105.9%
Cc1ccc(CNCCC(O)(c2nccn2C)C(F)(F)F)o1 (stereo unspecified)	-16.27%
c1ccc2nc(CN3CCCC3c3noc(C4CC4)n3)ccc2c1 (stereo unspecified)	108.9%
c1cc(-c2nc3c(c(NCCc4c[nH]cn4)n2)CCNCC3)ccn1	-32.96%
Cc1ccc(CN2CCC3(CCC(=O)N3CC(=O)N(C)C)CC2)s1.O=C(O)C(F)(F)F	11.8%
Cc1cccc(CN2CC[C@H]3[C@H]2CCN3Cc2cnn(C)c2)n1.O=C(O)C(F)(F)F.O=C(O)C(F)(F)F.O=C(O)C(F)(F)F	-12.06%

Structure (SMILES)	Percent Effect
Cc1cnn(CC2CCCN2CC(=O)NCc2ccccn2)c1 (stereo unspecified)	-22.46%
Cc1cnn(CC2CN(Cc3nccn3CC(F)(F)F)CCO2)c1 (stereo unspecified)	-15.97%
O=C(NC1CC1)[C@@H]1C[C@@H]2CCN(Cc3ccoc3)C[C@@H]2O1.O=C(O)C(F)(F)F	49.9%
Cn1ccc(C(=O)N2CCC3(CCN3c3ncccn3)C2)n1.O=C(O)C(F)(F)F (stereo unspecified)	24.82%
CNCC(=O)N1CCCC1c1n[nH]cc1-c1ccccc1F.Cl (stereo unspecified)	-23.25%
Cc1ncsc1CN1CCOC(C)(C(=O)N(C)C)C1 (stereo unspecified)	-16.31%
COc1coc(C(=O)Nc2nc(C)cs2)cc1=O	66.21%
NC(=O)NC(=O)CCN1CCN(c2nccs2)CC1	101.5%
Cc1ccoc1C(=O)N1C[C@H](OCc2cccnc2)[C@H]2OCCC[C@H]21.O=C(O)C(F)(F)F	-24.06%
Cc1ccc(OCCN(C)C(C)c2cccc(S(N)(=O)=O)c2)cc1 (stereo unspecified)	-22.37%
Cc1cccc2c1OCCCC2NCc1nccn1Cc1ccccc1 (stereo unspecified)	104.4%
Cc1cnc(C(=O)N2C[C@H]3CC[C@@H]2CN(c2cnccn2)C3)cn1	-7.052%
CCOC(=O)c1c(NC(=O)CN2CCN(C(C)=O)CC2)sc(C)c1C	-7.801%
COCC(=O)N1CC[C@H]2O[C@@H](C)C[C@H]2C1	64.99%
CC(C)CCN1C[C@H]2C[C@H](C(=O)NCC(C)C)[C@@H](C1)O2.O=C(O)C(F)(F)F	22.63%
COc1cc(N2CC[C@H]3O[C@@H](C(=O)NC4CCCC4)CC[C@H]32)ncn1.O=C(O)C(F)(F)F	-0.9791%
Cc1cc(NCCCNc2cccnc2)n2nc(C)c(C)c2n1	90.05%
COc1ccc(C)cc1CN1CCN(Cc2nccn2C)CC1	1.633%
Cc1nonc1OCCNc1ncnc2sc3c(c12)CCNC3	19.66%
CC(C)C[C@H](N)c1nnc(SCC(=O)Nc2ccc(Br)cc2)o1.Cl	9.958%
CN(C)C(=O)CNC(=O)c1ccc2ccc(N(C)CC3CC3)n2c1	51.54%
CCOCC1CN(Cc2ccccn2)Cc2nn(CC3CC3)cc21.O=C(O)C(F)(F)F.O=C(O)C(F)(F)F (stereo unspecified)	-24.37%
